Results: PubChem BioAssay (NCI)
About 83,000 compounds went through this panel and 20% of them were active in at least one assay; those are over-represented in the sample as a whole.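 Each cell line was grown in a 96-well plate and treated with one concentration of compound for 48 hours. Values below 10 were considered active.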 The source made the active and inactive calls.

What follows are compounds tested on HL-60(TB) leukemia (assay: NCI-60 one-dose screen, 48 h (100 = growth as untreated, 0 = no growth, -100 = all killed)). Details: 10 µM unless noted.
With `COc1ccc(-c2c3c(cn2Cc2cccc(OC)c2)-c2oncc2CCC3)cc1` the growth was 100% (inactive). `Cc1cccc2sc(/N=C(\N)C(Br)Br)nc12` was tested, and the growth was 0.778% (active). For `CCOc1c(C#N)c(Nc2ccc(S(N)(=O)=O)cc2)c(C#N)c2nnc(C)n12`, the growth was 114% (inactive). In the case of `O=C(CCn1c[n+](CC(=O)c2ccc(-c3ccccc3)cc2)c2ccccc21)Nc1cccc2cccnc12`, the growth is reported as -42.3% (active). `Cc1cc(-c2ccc(Cl)cc2)n(Cc2nnc(SCC(=O)Nc3ccc(S(N)(=O)=O)cc3)n2-c2ccc([N+](=O)[O-])cc2)n1` was tested, and the growth was 76.8% (inactive). With `Clc1ccc(-c2nc3ccc(/C(=N\N=C\c4ccccc4)c4ccccc4)cc3[nH]2)cc1` the growth was 73.3% (inactive). In the case of `CC1(C)CC[C@]2(CN)CC[C@]3(C)C(=CC[C@@H]4[C@@]5(C)CCCNC(C)(C)[C@@H]5CC[C@]43C)[C@H]2C1`, the growth is reported as 87% (inactive). `O=C(CCCCCCNC(=O)C(O)(O)C(F)(F)F)Nc1ccc(-c2ccccc2)cc1` was tested, and the growth was 13.1% (inactive). `COc1cc(C(=O)c2cc(C(C)=O)c3c4ccccc4ccn23)cc(OC)c1OC` was tested, and the growth was 32.9% (inactive). For `NC1[C@H]2CN(c3cnc(C(=O)Nc4cc(F)cc5cccnc45)cn3)C[C@@H]12` (stereo partly drawn), the growth was 11.5% (inactive). In the case of `Clc1ccc2c(OCCCN3CCOCC3)c3oc4ccccc4c3nc2c1`, the growth is reported as 42.1% (inactive). With `O=C1[C@H]2Cc3c([nH]c4ccccc34)[C@@H](c3ccc(Br)cc3)N2C(=O)CN1C1CCN(Cc2ccccc2)CC1` the growth was -28.4% (active). With `O=C(/C=C1\C=CN(CCCCF)c2ccccc21)n1ccc2ccccc21` the growth was 121% (inactive).
